Some test systems named below: HCT-15 colon; HT29 colon; SNB-75 CNS; SNB-19 CNS; U251 CNS; PC-3 prostate; SK-MEL-5 melanoma; UACC-62 melanoma; LOX IMVI melanoma; SK-MEL-28 melanoma; SK-MEL-2 melanoma; EKVX NSCLC; SN12C renal; UO-31 renal; TK-10 renal; ACHN renal; CAKI-1 renal; A498 renal; CCRF-CEM leukemia; MOLT-4 leukemia.
What all share (assay): NCI-60 one-dose screen, 48 h (100 = growth as untreated, 0 = no growth, -100 = all killed)
Holding throughout (settings): 10 µM unless noted

About 83,000 compounds went through this panel and 20% of them were active in at least one assay; those are over-represented in the sample as a whole.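 How to read the values: 0–100, growth inhibition (40 = 60% inhibited); 0, no net growth; -100 to 0, cell death (-40 = 40% of starting cells died; -100 = all dead).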 A number with no mark means an inactive call. Active and inactive are the calls of the source. How the source made its calls: active means growth percent below 10; inactive means the rest.

As to `O=S(=O)(NCCCNc1nccc(-c2[nH]c(-c3ccccc3)nc2-c2ccc(F)c(O)c2)n1)c1cccc2ccccc12`, the growth with HCT-15 colon is 39.4%; in the assay on HT29 colon it was 101%; in the assay on SNB-75 CNS, 75.4%; in the assay on SNB-19 CNS, 76.5%; in the assay on U251 CNS it was 50.5%; in the assay with PC-3 prostate it was 52.8%. The growth in the assay with SK-MEL-5 melanoma was 34.1%; in the assay with UACC-62 melanoma it was 26.3%; in the assay with LOX IMVI melanoma, 31.9%; in the assay on SK-MEL-28 melanoma, 54.3%; in the assay with SK-MEL-2 melanoma, 17.1%; in the assay on EKVX NSCLC it was 82%. Further, the growth in the assay on SN12C renal is 63.2%; in the assay on UO-31 renal, 75.2%; in the assay on TK-10 renal, 72.5%; in the assay on ACHN renal, 59.6%; with CAKI-1 renal, 77.2%; in the assay on A498 renal, 73.1%. Also, the figures for the growth in the assay with CCRF-CEM leukemia and in the assay on MOLT-4 leukemia were 17% and 31.4%, respectively.
Consider `CN1CCN(Cc2ccc(NC(=O)c3cncc(C#Cc4cnc5ccc(OC6CCOCC6)nn45)c3)cc2C(F)(F)F)CC1`, for which the growth in the assay on HCT-15 colon was -66.4% (active); with HT29 colon it was -68% (active); with SNB-75 CNS, -84.9% (active); in the assay with SNB-19 CNS it was -84% (active); with U251 CNS it was -82.8% (active); in the assay with PC-3 prostate, -49.7% (active). Besides, the growth with SK-MEL-5 melanoma was -95.6% (active); with UACC-62 melanoma, -70.5% (active); in the assay on LOX IMVI melanoma it was -93% (active); in the assay with SK-MEL-28 melanoma, -82.5% (active); with SK-MEL-2 melanoma, -90.8% (active); with EKVX NSCLC, -73.8% (active). The growth is -78.8% (active) with SN12C renal; -92.3% (active) in the assay on UO-31 renal; -89.6% (active) in the assay with TK-10 renal; -100% (active) with ACHN renal; -97% (active) in the assay with CAKI-1 renal; -92.5% (active) with A498 renal. Further, the results for the growth in the assay with CCRF-CEM leukemia and with MOLT-4 leukemia were 0.551% (active) and 3.74% (active), respectively.
Take `CSc1ccc(/C(=N/N=C(N)N)c2ccc(Cl)cc2)cc1`: the growth with HCT-15 colon is 3.54% (active); in the assay on HT29 colon it was -30.1% (active); in the assay on SNB-75 CNS it was 1.16% (active); in the assay on SNB-19 CNS, 19.6%; in the assay with U251 CNS it was -13.5% (active); with PC-3 prostate, 8.76% (active). The growth with SK-MEL-5 melanoma was -0.967% (active); in the assay with UACC-62 melanoma, 7.53% (active); in the assay on LOX IMVI melanoma it was -42.5% (active); in the assay with SK-MEL-28 melanoma, 48.8%; in the assay on SK-MEL-2 melanoma, -7.8% (active); with EKVX NSCLC, 35.1%. The growth was 7.12% (active) in the assay on SN12C renal; 10.1% in the assay with UO-31 renal; 51.3% in the assay with TK-10 renal; 15% in the assay with ACHN renal; 3.83% (active) in the assay with CAKI-1 renal; -21.6% (active) in the assay with A498 renal. Moreover, the growth was 16.1% with CCRF-CEM leukemia and 13.4% in the assay on MOLT-4 leukemia.
For the molecule `COc1ccc(OC)c(NC(=O)CCCCCCNC(=O)C(O)(O)C(F)(F)F)c1`, the growth in the assay on HCT-15 colon was 59.4%; in the assay on HT29 colon, 23.6%; in the assay on SNB-75 CNS, 56.1%; with SNB-19 CNS it was 63.5%; in the assay on U251 CNS it was 41.8%; in the assay on PC-3 prostate, 51.4%. The growth in the assay on SK-MEL-5 melanoma is 16.6%; in the assay on UACC-62 melanoma, 13%; in the assay with LOX IMVI melanoma it was 32.3%; with SK-MEL-28 melanoma, 35.6%; with SK-MEL-2 melanoma it was 10.6%; in the assay with EKVX NSCLC, 56%. The growth is 58.9% in the assay on SN12C renal; 30.3% in the assay with UO-31 renal; 12.9% in the assay on TK-10 renal; 15.3% with ACHN renal; 25.2% in the assay on CAKI-1 renal; 38.3% in the assay on A498 renal. Besides, the figures for the growth in the assay with CCRF-CEM leukemia and in the assay on MOLT-4 leukemia were 23.5% and 20%, respectively.
For the molecule `O=C(CSc1cc[n+](CCCCO)c2ccccc12)n1ccc2ccccc21`, the growth is 104% in the assay with HCT-15 colon; 103% in the assay on HT29 colon; 96.1% in the assay on SNB-75 CNS; 100% in the assay on SNB-19 CNS; 96.3% with U251 CNS; 97.6% with PC-3 prostate. Also, the growth was 98.7% with SK-MEL-5 melanoma; 93.5% with UACC-62 melanoma; 103% in the assay on LOX IMVI melanoma; 110% in the assay with SK-MEL-28 melanoma; 111% with SK-MEL-2 melanoma; 89.3% in the assay with EKVX NSCLC. The growth in the assay with SN12C renal was 103%; in the assay with UO-31 renal, 63.6%; with TK-10 renal, 155%; in the assay on ACHN renal, 96.4%; with CAKI-1 renal it was 81.9%; in the assay with A498 renal it was 114%. In addition, the growth in the assay on CCRF-CEM leukemia was 107%; in the assay with MOLT-4 leukemia it was 95.8%.
For the molecule `COC(=O)c1ccc(NC2=C(Cl)C(=O)c3nc(C)ccc3C2=O)cc1`, the growth was 22.7% in the assay with HCT-15 colon; 90.5% with HT29 colon; 106% with SNB-75 CNS; 61.9% in the assay with SNB-19 CNS; 46.9% in the assay on U251 CNS; 57.3% with PC-3 prostate. The growth with SK-MEL-5 melanoma is 68.4%; in the assay on UACC-62 melanoma, 68.5%; in the assay on LOX IMVI melanoma, 45.1%; in the assay on SK-MEL-28 melanoma it was 75.4%; with SK-MEL-2 melanoma, 88.3%; with EKVX NSCLC, 76.6%. For the same molecule, the growth with SN12C renal was 77%; in the assay on UO-31 renal it was 61.7%; in the assay on TK-10 renal it was 152%; with ACHN renal, 35.1%; in the assay with CAKI-1 renal it was 80.2%; in the assay with A498 renal it was 77.9%. Also, the growth in the assay with CCRF-CEM leukemia is 16.1%; in the assay on MOLT-4 leukemia, 19.8%.
Consider `CN1CCN(c2ccc(Nc3nc(NCCCNS(=O)(=O)c4ccc(Cl)cc4)c4sccc4n3)cc2)CC1`, for which the growth in the assay with HCT-15 colon is 6.7% (active); in the assay with HT29 colon, -69.7% (active); in the assay with SNB-75 CNS, 19.8%; in the assay with SNB-19 CNS, 39.5%; in the assay on U251 CNS, -11.3% (active); in the assay on PC-3 prostate, 51.5%. Besides, the growth was -91.1% (active) in the assay on SK-MEL-5 melanoma; -30.5% (active) in the assay on UACC-62 melanoma; -84.6% (active) with LOX IMVI melanoma; -71.9% (active) with SK-MEL-28 melanoma; -9.34% (active) in the assay on SK-MEL-2 melanoma; 50.8% with EKVX NSCLC. Further, the growth in the assay on SN12C renal is 36.7%; in the assay with UO-31 renal, -58.9% (active); in the assay on TK-10 renal, 9.93% (active); in the assay with ACHN renal, 6.32% (active); in the assay with CAKI-1 renal it was 10.8%; in the assay on A498 renal, 19.7%. For the same molecule, the growth is 13% in the assay with CCRF-CEM leukemia and 4.92% (active) in the assay with MOLT-4 leukemia.

Source of the values: PubChem BioAssay (NCI).
